Compound activity: PubChem BioAssay, National Center for Advancing Translational Sciences (NCATS)
Shown are actives, neighbours in structure and some others; about 15% of the full set was active somewhere.
Pf growth 48h = P. falciparum growth inhibition at 48 hours (one generation); 5.9% of 310,000 active; P. falciparum luciferase growth in erythrocytes, 48 h; AID 504832; Potency, µM (doses to about 28.7 µM), without a hit: at the highest dose activity change, negative = inhibition, usual class: inhibitors; further: potency means the concentration at half of the fitted maximal effect; on the % scale 0 is the no-effect control and ±100 the full control effect
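Firefly luciferase activity from engineered P. falciparum reports growth; inhibitors lower the luminescent signal. Cultures contained 2% hematocrit erythrocytes at 0.1% final parasitemia.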
SARS PLpro yeast = inhibitors of SARS-CoV papain-like protease in yeast; S. cerevisiae expressing SARS-CoV PLpro, growth rescue; Potency, µM (doses to about 32.9 µM), for the others: top-dose activity, positive = growth rescue, actives largely listed as activators; 0.19% of 330,000 active; AID 485353; calls by dose curve; further: potency means the concentration at half of the fitted maximal effect; 0% is about no effect; nearly all actives have a fitted effect of over 55% in size
Sm TGR inh = inhibitors of Schistosoma mansoni thioredoxin glutathione reductase | AID 485364 | Potency, µM (series often up to 114 µM), inactives show at the top dose activity change, negative = inhibition, usual class: inhibitors | 3% of 360,000 active | purified TGR, DTNB reduction, TNB absorbance 405 nm | Q962Y6; further: potency means the concentration at half of the fitted maximal effect; on the % scale 0 is the no-effect control and ±100 the full control effect; nearly all actives have a fitted effect of over 60% in size
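TGR 20 nM + NADPH 100 uM (dispensed conc.), cpd preinc 15 min RT; start with NADPH (500 uM addition) then DTNB (15 mM addition). Kinetic TNB absorbance, 405 nm filter. Four-parameter Hill fit across titration.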
HCV inhibitor = blocks hepatitis C virus | Huh7.5.1 HCVcc-Cre infection, luciferase reporter, 44 h | Potency, µM (titrated, usually from 41.8 µM), without a hit: at the top dose activity change, negative = inhibition, usual class: inhibitors | 3.4% of 340,000 active | AID 651820; further: potency means the concentration at half of the fitted maximal effect; on the % scale 0 is the no-effect control and ±100 the full control effect
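Compounds are dispensed onto cells plated 4 h earlier at 1,000 per well, with HCVcc-Cre virus (about 0.5 moi) added next. Following 44 h of culture, luminescent signal is measured for 15 sec after 15 min with substrate at room temperature.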
Pf growth 96h = P. falciparum growth inhibition at 96 hours | P. falciparum luciferase reporter growth, 96 h | Potency, µM (titrated, usually from 28.7 µM), for inactives: at the top dose activity change, negative = inhibition, hits mostly inhibitors | 6.9% of 320,000 active; further: potency means the concentration at half of the fitted maximal effect; on the % scale 0 is the no-effect control and ±100 the full control effect
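Delayed-death screen, second-generation endpoint: infected erythrocytes, 2% hematocrit, 0.05% parasitemia final; 96 hours at 37 C, 5% CO2; luciferase detection reagent; luminescence decrease equals reduced growth.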
HCMV antiviral = human cytomegalovirus inhibition | HFF cells, HCMV-luciferase reporter, 72 h; hits give low values | activity change, negative = inhibition, % at 57.5 µM | 4.5% of 410,000 active | AID 1259415; in the data active means activity change below about -60%; inconclusive means no clear call, values can overlap the other calls; inactive means above about -39%; further: on the % scale 0 is the no-effect control and ±100 the full control effect
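Steps: HFFs plated, 16 h 37C; compounds added; HCMV-luciferase added to MOI 1 PFU/cell; 72 h 37C; OneGlo reagent, 5 min room temperature; luminescence read, normalized to controls.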
The depositor's hits bear a star; i = inactive; u = inconclusive; x = no result shown; [ ] = dose if it differs, or a comment. Unless noted, the call rests on the fitted dose curve; in most records, active means well fitted curve in the direction sought with a large enough effect; inconclusive means small, poorly fitted or top-dose-only effect, or another doubt; inactive means no such curve, though single readings can be large; an effect the other way counts as inactive or inconclusive.

SMILES	Pf growth 48h	SARS PLpro yeast	Sm TGR inh	HCV inhibitor	Pf growth 96h	HCMV antiviral
CCc1ccccc1N(C)C(=O)Cn1cnc2sc(C)c(S(=O)(=O)N3CCN(c4ncccn4)CC3)c2c1=O	x	x	-3%	x	x	17
CCc1ccc(/C=C2\SC(=S)N(CCCC(=O)NC3=NCCS3)C2=O)cc1	x	x	x	x	x	-74*
Cc1cc(N2CCN(C)CC2)nc2ccc(NC(=S)NCCCN3CCN(C)CC3)cc12	u	-7%	-16%	-26%	-10%	-32
O=C(CN1CCCCC1)N1CCN(S(=O)(=O)c2ccccc2)C1	10%	3%	9%	-4%	u	-103*
NC(=O)C1=CC2C3C=CC2(O)C(=O)OC3O1 (stereo not given)	x	x	x	8.9µM*	x	-97*
CN1CC=C2C(C#N)=C(N)C(C#N)(C#N)C(c3ccncc3)C2C1 (stereo not given)	-4%	5%	-36%	-12%	7%	x
CCC(C(=O)NCCc1ccc(SC)cc1)n1nc(C)c2c(C)n(-c3ccc(C)cc3)nc2c1=O (stereo not given)	x	x	-3%	x	x	-80*
COc1ccccc1C(=O)N1c2ncnn2C2(CCCCC2)[C@@H]2CCCC[C@@H]21	x	x	0%	x	x	-5
O=C(CN(C(=O)CCC(=O)Nc1nccs1)c1cccc(C(F)(F)F)c1)NCC1CCCO1 (stereo not given)	12%	2%	2%	-6%	3%	21
CCCC(=O)N(Cc1cc(=O)[nH]c2ccccc12)c1ccc(C)cc1C	u	-1%	-3%	-18%	u	17
Cc1ccc(S(=O)(=O)N2CCCCC2)cc1NC(=S)NC(=O)c1ccco1	u	-1%	u	u	4.1µM*	-22
CN1C2CCC1CC(NC(=O)c1ccc(Cl)cc1)C2 (stereo not given)	8%	0%	13%	-1%	u	35
Cc1cccc(C)c1Nc1cn[nH]c1	x	x	x	x	x	-10
COc1ccc(C2=NOC(C(=O)Nc3cc(C)on3)C2)cc1 (stereo not given)	x	5%	-13%	12%	9.3µM*	52
Cc1nc2ccc(Cc3ccc4nc(C)[nH]c4c3)cc2[nH]1	u	9%	-6%	-7%	10µM*	-4
CC(C)OP(=O)(OC(C)C)C1(NS(=O)(=O)c2ccc(Cl)cc2)C=C(Cl)C(=O)C(Cl)=C1	u	2%	0.79µM*	13%	u	-24
CC(c1nc2ccccc2n1Cc1ccccc1)N1CCCCC1 (stereo not given)	u	1%	-5%	10%	u	-67*
O=C(c1ccccc1)C(O)c1ccccc1 (stereo not given)	u	-1%	-25%	u	9.5µM*	-4
CC(C)N(C(=O)COC(=O)c1ccccc1C(=O)c1ccc(Cl)c([N+](=O)[O-])c1)C(C)C	12%	-1%	-6%	u	-6%	-27
CC1=CC(C)(C)N2C(=O)C3(C(C#N)=C(N)OC4=C3C(=O)CC(C)(C)C4)c3cc(C)cc1c32 (stereo not given)	x	2%	-18%	13%	13µM*	-13
CCN(CC)CCNC(=S)Nc1ccc2nc(N3CCN(C)CC3)cc(C)c2c1	10µM*	1%	-23%	u	-4%	-16
CCOC(=O)C(C)Oc1cccc2c(=O)n(CC(=O)NCCc3ccccc3)ccc12 (stereo not given)	u	0%	10%	-17%	6%	0
CC(Sc1ncccn1)C(=O)N1CCc2ccccc21 (stereo not given)	u	-1%	4%	12%	-1%	-11
CCCn1c(SCC(=O)Nc2cccc(C(=O)OC)c2)nnc1-c1cccnc1	7%	2%	20%	7%	10µM*	-2
O=C(C1=C[C@@H](c2ccc(C(F)(F)F)cc2)C[C@@H](OCc2ccc(CO)cc2)O1)N1CCN(Cc2ccccc2)CC1	u	-2%	35µM*	-23%	u	-6
CN(Cc1ccccc1)C(=O)c1ccc(NC(=O)Cc2ccc(NC(=O)C3CCN(S(=O)(=O)c4cccc([N+](=O)[O-])c4)CC3)cc2)cc1	x	x	x	13µM*	x	-5
CC(C)n1nc(C(=O)Nc2cccc(S(=O)(=O)N3CCCCC3)c2)c2ccccc2c1=O	u	11%	6%	u	u	0
